From PubChem BioAssay AID1469 (National Center for Advancing Translational Sciences (NCATS), 2008)
Among all 280,000 compounds or so, about 180 (0.064%) were called active. The full list was thinned out, with actives kept by preference. A number with no mark means an inactive call. The call rests on the fitted dose curve; in most records, active means well fitted inhibition curve with a large enough effect; inconclusive means small, poorly fitted or top-dose-only effect, or effect the other way; inactive means flat fitted curve, though single readings scatter.

Molecular target: Thyroid hormone receptor beta (Homo sapiens) (UniProt P10828)
Sequence (P10828 whole entry, looked up): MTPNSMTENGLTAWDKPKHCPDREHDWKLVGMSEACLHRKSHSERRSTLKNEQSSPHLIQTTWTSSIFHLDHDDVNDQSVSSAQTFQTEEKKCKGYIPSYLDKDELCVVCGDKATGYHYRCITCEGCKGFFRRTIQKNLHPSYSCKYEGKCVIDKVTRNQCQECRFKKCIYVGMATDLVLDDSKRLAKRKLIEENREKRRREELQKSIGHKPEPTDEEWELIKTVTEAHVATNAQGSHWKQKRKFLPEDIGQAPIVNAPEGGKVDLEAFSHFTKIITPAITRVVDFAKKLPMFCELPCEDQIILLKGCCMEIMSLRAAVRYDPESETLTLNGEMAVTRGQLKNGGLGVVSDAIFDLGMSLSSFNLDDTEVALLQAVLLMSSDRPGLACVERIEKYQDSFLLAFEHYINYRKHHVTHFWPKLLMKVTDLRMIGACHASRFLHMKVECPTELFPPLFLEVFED
Test: qHTS for Inhibitors of the Interaction of Thyroid Hormone Receptor and Steroid Receptor Coregulator 2; further: nearly all actives have a fitted effect of over 50% in size
Settings: TRbeta-SRC2 peptide binding, fluorescence polarization, receptor liganded with 1 µM T3; series mostly up to 106 µM; activity change, negative = inhibition: at the top concentration
Description: NIH Molecular Libraries Probe Production Network [MLPCN]
NIH Chemical Genomics Center [NCGC]
Assay Provider: R. Kip Guy, St. Jude Children's Research Hospital
Thyroid receptor (TR) regulates many homeostatic processes including basal metabolism, cardiovascular function, body weight, and lipid trafficking. TR modulators are potential therapeutics for obesity and hyperlipidemias but current thyroid analogs have undesirable side effects, particularly cardiac stimulation. To identify inhibitors that specifically prevent the interaction of TR with the steroid receptor coregulator 2 (SRC2), a fluorescence polarization assay was screened. This assay detects interaction of the ligand-binding domain of human TRb with a Texas Red labeled SRC2 peptide, corresponding to a 20 amino acid region of the nuclear receptor interaction domain (Arnold et al., 2006). Small molecule inhibitors that block the interaction of TR and SRC2 are detected by a decrease in fluorescence polarization.
Arnold, L. A.; Estebanez-Perpina, E.; Togashi, M.; Shelat, A.; Ocasio, C. A.; McReynolds, A. C.; Nguyen, P.; Baxter, J. D.; Fletterick, R. J.; Webb, P.; Guy, R. K. A high-throughput screening method to identify small molecule inhibitors of thyroid hormone receptor coactivator binding. Sci STKE 2006, p 13.
NCGC Assay Protocol Summary:
For screening, 5 uL/well 0.6 uM TRb and 20 nM SRC2 Texas Red in protein buffer (20mM Tris hydrochloride, 100mM NaCl, 10% glycerol, 1mM EDTA, 0.01% NP-40, 1mM DTT, 1uM T3 and 5% DMSO) was dispensed into black solid 1536-well plates (Grenier) using a solenoid-based dispenser. Following transfer of 23 nL compound or DMSO vehicle by a pin tool, the plates were centrifuged 15 s at 1000 RPM and incubated 5 hr at ambient temperature. The plates were read by an Envision (Perkin Elmer) to detect fluorescence polarization of SRC2 Texas Red (555 nm excitation and 632 nm emission). Data were normalized to unbound (all components except TRb) and bound SRC2 Texas Red controls. In this assay, we provide % activity data for each concentration as well as potencies for the active compounds.
Keywords: NIH Roadmap, MLPCN, MLI, MLSMR, qHTS, NCGC, qHTS, thyroid hormone receptor, steroid receptor coactivator, fluorescence polarization
Potency means the concentration at half of the fitted maximal effect.

SMILES | activity change, negative = inhibition | Potency
Cc1ccccc1CNC(=O)CCCn1nc(C)c2sc3ccccc3c2c1=O | -0.387% | 
COc1cccc(-c2cc(C(=O)Nc3ccc(C)cc3)[nH]n2)c1 | -2.44% | 
COc1ccc(-c2cc(C(=O)NCc3cc(OC)c(OC)c(OC)c3)[nH]n2)cc1 | 1.65% | 
CSc1ccc(C2C(C(=O)Nc3ccccc3)=C(C)Nc3nc4ccccc4n32)cc1 (stereo not drawn) | -8.79% | 
Cc1ccc(O)c(NC(=O)CCS(=O)(=O)c2nc(-c3ccc4c(c3)OCO4)cc(C(F)(F)F)n2)c1 | 0.6% | 
O=C(NCCCN1CCN(c2cccc(Cl)c2)CC1)c1nnc(Cc2ccc(F)cc2Cl)o1 | 5.2% | 
CCCn1c(NCc2ccc(N(CC)CC)cc2)nc2ccccc21 | 5.29% | 
CCc1ccccc1NC(=O)Cc1ccc(NC(=O)N2CCCCc3ccccc32)cc1 | -8.69% | 
CC(C)c1ccc(C2CC(=O)N3CN(C4CCCCC4)CSC3=C2C#N)cc1 (stereo not drawn) | -3.24% | 
O=C(CSc1nccn1-c1ccc(F)cc1)Nc1cccc2ccccc12 | -1.67% | 
COc1ccc(NS(=O)(=O)c2cc3c4c(c2)CC(=O)N4CCC3)cc1Cl | 5.52% | 
O=C(C1CCCN(S(=O)(=O)c2cccc3nonc23)C1)N1CCN(c2ccccc2F)CC1 (stereo not drawn) | -9.58% | 
COc1ccc(-c2cccc(NS(=O)(=O)c3cc(C)c(OC)c(C)c3C)c2)nn1 | -3.96% | 
CCOC(=O)c1oc2ccc(S(=O)(=O)n3nc(-c4ccccc4OC)cc3N)cc2c1C | -12.1% | 
Oc1ccc(N=Cc2sc3ccccc3c2Cl)cc1 |  | 14.1 µM (active)
COc1ccc(C2=NC(c3ccncc3)=Nc3ccc(Br)cc3N2)cc1 | -4.88% | 
Cc1ccc(C)c(Nc2nnc(-c3ccc(C)c(S(=O)(=O)N4CCCCC4)c3)c3ccccc23)c1 | -0.116% | 
COc1ccc(-n2ccnc(NCCc3ccc(Cl)cc3)c2=O)cc1OC | 5.85% | 
CCN(Cc1ccccc1)C(=O)c1cn(-c2cccc(OC)c2)c(=O)c2ccccc12 | 0.692% | 
CCOc1ccc(CNC(=O)c2ccc(CS(=O)c3ccccc3)o2)cc1 (stereo not drawn) | 2.05% | 
Clc1nc(Cl)c(Cl)c(Cl)c1Cl | 2.91% [at 201 µM] | 
CCC(C(=O)Nc1cc(OC)ccc1OC)n1c(=O)c(C(F)(F)F)nc2ccccc21 (stereo not drawn) | -2.12% | 
CCOCCCNC(=O)c1ccc2nc(CCc3ccccc3)oc2c1 | 4.71% | 
O=C(CCOc1ccccc1)N(Cc1cccnc1)c1nc2ccc(Cl)cc2s1 | -8.93% | 

SMILES | activity change, negative = inhibition | Potency
CCOc1ccc2oc(=O)cc(CN3CCN(C(=O)c4ccc(F)cc4)CC3)c2c1 | -8.37% | 
CCn1c(C)c(C)c2cc(C(=O)NCCc3cc(OC)ccc3OC)ccc21 | -5.66% | 
CCNS(=O)(=O)c1cc(-c2nnc(Nc3cccc(C(F)(F)F)c3)c3ccccc23)ccc1C | 8.87% | 
Cc1nc2nc(SCC(=O)N(Cc3ccccc3)C(C)C)nn2c(C)c1Cc1ccccc1Cl | 6.02% | 
Cc1ccccc1CS(=O)(=O)CC1Nc2ccc(C(=O)NCc3ccc(Cl)cc3)cc2NC1=O (stereo not drawn) | -3.54% | 
COc1ccc(CCNC(=O)c2nn(C)c3c2CSc2ccccc2-3)cc1OC | -1.01% | 
Cc1cccc(N2CCN(c3ccc(C(=O)O)cc3NC(=O)c3ccccc3F)CC2C)c1 (stereo not drawn) | -2.14% | 
O=C(c1cnn(-c2ccc(F)cc2)c1-n1cccc1)N1CCN(c2ccc(F)cc2)CC1 | -0.53% | 
Cc1ccc(Nc2nnc(-c3ccc(C)c(S(=O)(=O)N4CCCCC4)c3)c3ccccc23)cc1 | -3.05% | 
Cc1nc2nc(NCc3cccc(Br)c3)[nH]n2c(=O)c1Cc1ccccc1 | -7.16% | 
COc1ccc(CNC(=O)c2ccc(NC(=O)N3CC4CCCN4c4ccccc43)cc2)cc1 (stereo not drawn) | -4.18% | 
Cc1c(C)n(Cc2ccc(Cl)cc2)c2ccc(C(=O)NCCc3ccc(S(N)(=O)=O)cc3)cc12 | -3.01% | 
COc1ccc(-c2cc(NCc3ccc(F)cc3)n3cnnc3n2)cc1 | 2.27% | 
CC1=C(c2ccc(C)cc2)S(=O)(=O)NC1=NCCCN1CCN(c2cc(C)ccc2C)CC1 | -0.687% | 
Cc1nnc(NC(=O)CSc2nc3c([nH]c4ccccc43)c(=O)n2-c2cccc(Cl)c2)s1 | 6.72% | 
COc1ccccc1N1CCN(C(=O)C2CCN(S(=O)(=O)c3c(C)noc3/C=C/c3ccc(C)cc3)CC2)CC1 | 7.45% | 
COc1ccc(CC(=O)Nc2nnc3n2CCS3)cc1OC | 5.54% | 
CCn1cc(C(=O)N2CCN(c3cc(C)ccc3C)CC2)c(=O)c2cc(S(=O)(=O)N(C)C3CCCCC3)ccc21 | 1.74% | 
COC(=O)CC1Oc2ccccc2-n2cc(-c3ccccc3)nc21 (stereo not drawn) | 2.42% | 
COc1c(O)c2c(=O)cc(OC)c3c4c(OC)cc(=O)c5c(O)c(OC)c6c(c(c1C[C@@](C)(O)[C@H]6C(C)=O)c23)c54 |  | 35.5 µM (active)
O=C(/C=C/Nc1ccccc1OC(F)(F)F)C(F)(F)F | 5.17% | 
CCN(CC)c1cc(NC2CCCCC2)c2c3c(onc13)-c1ccccc1C2=O | -2.27% | 
Cn1nc(-c2ccccc2)c(-c2ccccc2)c(C(=O)Nc2ccc(S(N)(=O)=O)cc2)c1=O | -7.69% | 
O=C(NC1CC(=O)N(c2ccc(F)cc2)C1)c1ccc(S(=O)(=O)N2CCCC2)cc1 (stereo not drawn) | -0.489% | 
